Only some compounds are listed: those with a hit (about 2.8% of all), similar ones and a draw of the others.
Peg3 prom inh-1: inhibitors of Peg3 promoter; 360,000 compounds, 1.7% hits; inhibition, % at 20 µM; HeLa PEG-Prom luciferase reporter, luminescence, overnight; AID 588405;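 active means inhibition of at least 50% at 20 µM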
Shn3 3UTR inh: inhibitors of Schnurri-3 3'UTR reporter in osteoblasts. Clone20 osteoblast Shn3 3'UTR firefly luciferase, 24 h. inhibition, % at 12.5 µM. 360,000 compounds, 0.52% hits. AID 588674;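 active means mean inhibition of at least 75% with every replicate also reaching 75%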
CF NFkB block: blocks PAF-induced NF-kB reporter in cystic fibrosis cells; inhibition, % at 5 µM; 360,000 compounds, 0.86% hits; AID 588850; KKLEB NF-kB-GFP reporter, GFP fluorescence overnight;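 active means at least 50% inhibition at 5 µM, scaled per plate between neutral and stimulator controls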;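 further: PAF is a Pseudomonas aeruginosa culture filtrate used as stimulus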
HIF-2a block: blocks HIF-2a reporter activity; 786-0 RCC cells HIF-2a reporter, luciferase luminescence, overnight; inhibition, % at 18.8 µM; 360,000 compounds, 0.72% hits; AID 624352;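 active means inhibition of the luminescence signal of 40% or more relative to plate controls, in a single-dose primary screen at 18.75 µM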
MITF TRPM1 inh: MITF TRPM1 promoter inhibition in SK-MEL-5 cells. SK-MEL-5 TRPM1 promoter luciferase, 24 h. inhibition, % at 12.5 µM. 330,000 compounds, 0.83% hits;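 active means mean inhibition across replicates of 60% or more, whatever share of single replicates reaches that level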
KKLEB cytotox: reduces viability of KKLEB cystic fibrosis airway cells; KKLEB CF airway cells viability, ATPlite luminescence, overnight; stronger effect = lower value; cells stimulated with P. aeruginosa culture filtrate; activity change (cytotoxicity), % at 5 µM; 360,000 compounds, 0.36% hits; AID 602141;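 active means corrected activity change at or below -50% at 5 µM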
Peg3 prom inh-2: confirmation of Peg3 promoter inhibitors | HeLa PEG-Prom luciferase reporter, luminescence, overnight | inhibition, % at 20 µM | shares compounds with Peg3 prom inh-1 | AID 602417 | 1,300 compounds, 84% hits;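 active means at 20 µM dose, 40% or more inhibition averaged across four replicates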
Hits are given with their value; i = inactive; nt = not tested or not shown; ! = a repeat was not active.

SMILES | Peg3 prom inh-1 | Shn3 3UTR inh | CF NFkB block | HIF-2a block | MITF TRPM1 inh | KKLEB cytotox | Peg3 prom inh-2
CC1CCN(c2nc3ccc(C(=O)NCCCN4CCCCC4)cc3s2)CC1 | i | i | i | i | i | i | nt
Cc1cccc(-n2cc(-c3ccccc3)c3c(N4CCOCC4)ncnc32)c1 | 69 | i | 94 | i | i | -92 | 82
COc1cc(/C=N/NC(=O)C(=O)/C=C2\NC3(CCCC3)Cc3ccccc32)ccc1O | i | i | i | i | i | i | nt
CC1CCCCN1CCNC(=O)c1ccc2c(=O)n(Cc3ccc(Cl)cc3)c(=S)[nH]c2c1 (stereo not given) | 101.7 | i | i | i | i | i | 97.6
CCOC(=O)C1=C(COCCN)NC(C)=C(C(=O)OC)C1c1ccccc1Cl (stereo not given) | 69! | i | i | i | i | i | 89
Cc1[nH]n(-c2nc(-c3ccc(Cl)cc3)cs2)c(=O)c1N=Nc1ccc(O)cc1 | 54 | 90 | i | i | i | i | i
Cc1ccc(C(=O)N/N=C/c2ccc([N+](=O)[O-])s2)cc1 | 82.2 | 89.8 | i | 90.8 | 104.7 | i | 79.8
O=C(CSc1ccccc1)N1CCN(c2ccc(F)cc2)CC1 | i | i | i | i | i | i | nt
CC(CCN1CCN(CCO)CC1)c1ccccc1 (stereo not given) | i | i | i | i | i | i | nt
CCOC(=O)c1sc(NC(=O)C2CC(=O)N(c3ccc4c(c3)OCCO4)C2)nc1C (stereo not given) | i | i | i | i | i | i | nt
CCN(CC)CCC(c1ccc(N(C)C)cc1)c1c(OC)cc(OC)c2c(-c3ccccc3)cc(=O)oc12 (stereo not given) | 84 | i | i | i | i | i | i
Cc1ccc(C(C(=O)NCC2CCCO2)N(Cc2ccccc2)C(=O)c2ccc(-c3ccccc3)[nH]2)o1 (stereo not given) | i | i | i | i | i | i | nt
O=C(/C=C/Nc1ccccc1Br)c1ccccn1 | 89.6 | 89.8 | i | 85.2 | 76.3 | i | 87.2
O=C(NNc1ccccn1)C(c1ccccc1)c1ccccc1 | i | i | i | i | i | i | nt
Cc1cccc(/C=C2/Sc3ccc(C(=O)NCCN4CCCC4)cc3NC2=O)c1 | 93.8 | i | i | i | 88.6 | i | 100.1
C[C@@H]1[C@H]2[C@@H]3CC[C@@H](C3)[C@H]2CN[C@H]1c1cn(Cc2ccccc2)c2ccccc12 | 71 | i | i | i | i | i | 54
CCOC(=O)c1c(C)n(-c2ccc(OC)cc2)c2ccc(O)c(CN(C)C)c12 | 55 | i | i | i | i | i | i
Cc1c(C(=O)Nc2ccc(S(=O)(=O)N(C)C3CCN(C)CC3)cc2)oc2c(Cl)cccc12 | 99.3 | i | i | i | 79.3 | i | 98.7
CCN(CC)c1ccc(C(=C2C=CC(=[N+](CC)CC)C=C2)c2ccccc2)cc1 | 96 | 97 | 85 | 84 | 109 | -86 | 99
COc1cccc(N2CCN(C(C)C(=O)NC34CC5CC(CC(C5)C3)C4)CC2)c1 (stereo not given) | i | i | i | i | i | i | nt
CC(C)n1nnnc1C1c2ccccc2C(=O)N1Cc1ccc(F)cc1 (stereo not given) | nt | nt | nt | i | nt | nt | nt
Fc1ccc(Nc2nc(-c3ccncc3)nc3ccccc23)cc1F | 54.3 | i | i | i | i | i | i
COc1ccccc1CNC(=O)c1cccc(S(=O)(=O)N2CCCC2)c1 | i | i | i | i | i | i | nt
O=C(Nc1ccc(Cl)cc1)Nc1cccc(C(=O)O)c1 | 53 | i | i | 66 | 80 | i | i
Cc1nc(C)c(C(=O)N/N=C/c2cc(Br)ccc2O)s1 | 50.3 | nt | i | i | 63.1 | i | 61.2
COc1ccc(C(O)(CC(C)C)C(CN2CCOCC2)c2ccccc2)cc1 (stereo not given) | 71 | i | i | i | i | i | 73
N#CC(C#N)=C(Nc1ccccc1)c1ccccc1 | i | i | i | i | i | i | nt
N#Cc1c(-c2ccccc2)c(C#N)c2nc3ccccc3n2c1N | i | i | i | i | i | i | nt
